# S-ASM inh: blocks human secretory acid sphingomyelinase; 340,000 tested, 0.006% active; placental ASM, HMU-PC fluorogenic substrate, 60 min; Potency, µM (titrated, usually from 57.5 µM), without a hit: at the highest dose activity change, negative = inhibition, hits mostly inhibitors; P17405; note: potency is the fitted concentration of half-maximal effect
# Target sequence (P17405 47-631 limits assumed): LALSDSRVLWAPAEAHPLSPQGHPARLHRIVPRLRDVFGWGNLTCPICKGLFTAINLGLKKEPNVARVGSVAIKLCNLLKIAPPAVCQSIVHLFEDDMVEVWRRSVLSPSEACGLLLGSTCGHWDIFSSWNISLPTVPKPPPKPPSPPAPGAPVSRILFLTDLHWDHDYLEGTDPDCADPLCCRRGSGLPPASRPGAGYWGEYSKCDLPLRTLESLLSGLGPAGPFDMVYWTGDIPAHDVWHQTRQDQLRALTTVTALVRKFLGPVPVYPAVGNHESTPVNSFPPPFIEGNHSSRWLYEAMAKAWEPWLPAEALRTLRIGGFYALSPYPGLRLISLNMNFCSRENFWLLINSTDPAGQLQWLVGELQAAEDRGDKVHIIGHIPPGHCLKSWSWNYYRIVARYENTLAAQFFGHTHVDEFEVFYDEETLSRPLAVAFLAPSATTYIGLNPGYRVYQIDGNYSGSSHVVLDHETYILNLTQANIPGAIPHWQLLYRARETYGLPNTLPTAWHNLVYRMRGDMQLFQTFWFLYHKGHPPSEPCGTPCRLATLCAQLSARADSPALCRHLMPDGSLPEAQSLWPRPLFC
#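 qHTS format. ASM enzyme prepared from human placenta hydrolyses the fluorogenic substrate HMU-PC0 (9 uM final) over 60 min at 37 °C after a 10 min compound preincubation.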
# KB-V1 MDR tox: kills drug-selected multidrug resistant KB-V1 cells; AID 1347076; Potency, µM (titrated, usually from 46.1 µM), actives largely listed as cytotoxic; 400,000 tested, 3.4% active; KB-V1 MDR cells viability, CellTiter-Glo, 72 h; note: potency is the fitted concentration of half-maximal effect; % is set by controls: 0 for no effect and ±100 for the full control effect; nearly all actives have a fitted effect of over 60% in size
#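 Potencies derive from concentration-effect curves fitted to normalized luminescence (CellTiter-Glo) of KB-V1 cells treated for 72 h at 37 degrees C in phenol-red-free DMEM containing 10% FBS.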
# KB-3-1 tox: kills parental KB-3-1 adenocarcinoma cells. Potency, µM (highest dose often 46.1 µM), hits mostly cytotoxic. AID 1347075. KB-3-1 viability, CellTiter-Glo ATP luminescence, 72 h. 400,000 tested, 1.4% active; note: potency is the fitted concentration of half-maximal effect; % is set by controls: 0 for no effect and ±100 for the full control effect; nearly all actives have a fitted effect of over 60% in size
#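 Here the drug-naive KB-3-1 line serves as comparator for MDR sub-line selectivity; cells received compound titrations, 72 h at 37 °C, then CellTiter-Glo readout.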
# SW480 rerep: induces DNA re-replication in SW480 colon adenocarcinoma cells | 340,000 tested, 1.8% active | SW480 DNA re-replication, Hoechst DNA content imaging, 48 h | AID 624297 | Potency, µM (series often up to 46.1 µM), for inactives: at the top dose re-replication activation, actives largely listed as activators; note: potency is the fitted concentration of half-maximal effect; % of control where 0% means no effect; nearly all actives have a fitted effect of over 55% in size
#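 Readout is total intensity of Hoechst-stained nuclei, excited at 405 nm and collected at 500-530 nm. Compound treatment lasted 48 hr at 37 C in 5% CO2 before staining.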
# Giardia kill: Giardia lamblia killing. Giardia lamblia trophozoite viability. AID 540267. 340,000 tested, 0.15% active. activity change, % at 7.66 µM, hits read low; in the data active = activity change below about -80%; inconclusive = between about -30% and that limit;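 note: parasites exposed to compound for two days anaerobically before the ATP read; % is set by controls: 0 for no effect and ±100 for the full control effect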
#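 Luminescent ATP signal served as the viability read-out, measured 15-30 min after adding ATP detection reagent to trophozoites that had been incubated with compounds for 48 hrs at 37 deg C anaerobically at 100 cells/well.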
# MCF10A rereplic: induces DNA re-replication in MCF 10a normal breast cells; MCF 10A DNA re-replication, Hoechst nuclear intensity, 48 h; Potency, µM (top dose mostly 46.1 µM), without a hit: at the highest dose activity, positive = re-replication, actives largely listed as activators; 350,000 tested, 2.9% active; AID 624296; note: potency is the fitted concentration of half-maximal effect; % of control where 0% means no effect; nearly all actives have a fitted effect of over 50% in size
# Active calls of the source: *; i = inactive; u = inconclusive; x = not tested or not shown; ! = not active in a repeat; [ ] = dose if it differs, or a comment. Sampled rows, rich in hits. Any-hit rate of the full collection: about 6.9%. Unless noted, calls come from the whole dose curve; as a rule, active = well fitted curve in the direction sought with a large enough effect; inconclusive = small, poorly fitted or top-dose-only effect, or another doubt; inactive = no such curve, though single readings can be large; an effect the other way counts as inactive or inconclusive.
SMILES,S-ASM inh,KB-V1 MDR tox,KB-3-1 tox,SW480 rerep,Giardia kill,MCF10A rereplic
O=C(CCc1ccc(S(=O)(=O)NCc2ccccc2)cc1)NCc1ccco1,-0.9%,20.6µM*,i,-192.5%,-1.9,-5.1%
COc1ccc(-c2nc(NC(=O)c3ccc(OCC(=O)Nc4ccc(F)cc4)c(OC)c3)sc2C)cc1,4.2%,i,i,20.5%,7.1,20.6µM*
Cc1cc(C)cc(NC(=O)CC(C)n2nc(C)cc2C)c1 (configuration not stated),x,i,i,x,x,x
O=C(CSc1ccc2c(c1)OCCO2)Nc1ncc(Cl)cc1Cl,-0.1%,20.6µM*,i,-7.4%,0.7,-1.3%
COc1ccc(C(=O)NN2CC(O)=C(c3nc4ccccc4n3C)C2=N)cc1OC,-1.6%,i,u,-2.6%,-2.0,-2.0%
Cc1cccc(CSc2cccc3cccnc23)c1,-2.4%,u,u,6.51µM*,13.1,u
Cc1ccc(C2=NN3C(C2)c2ccccc2OC32C(=O)Nc3ccccc32)cc1 (configuration not stated),-3.1%,i,i,5.8%,-5.3,u
Cc1nn(C(=O)c2cccc([N+](=O)[O-])c2C)c(C)c1S(=O)(=O)N1CCOCC1,x,i,i,x,x,x
COc1cccc(Cn2c(-c3nonc3N)nc3ccccc32)c1,-7.4%,11.6µM*,2.91µM*,4.61µM*,u,2.59µM*
COc1ccc(C(=O)Cn2nc(CNc3ccc(Br)cc3)[n+]3c2CCCCC3)cc1,90.2%,i,20.6µM*,11.7%,-7.1,u
CCOC(=O)c1sc(NS(=O)(=O)c2ccccc2)nc1C,-4.0%,i,i,12.7%,-0.7,-1.3%
CCCCCCCCC(=O)N/N=C/c1cccc(Br)c1,u,i,i,16.6%,-4.7,18.4µM*
CC[C@@H]1C(c2cccc(C)c2)=NN(c2ccccc2)[C@H]1C(=O)N1CCOC1=O,159.8%,i,i,-5.8%[9.22 µM],5.4,u
CCN1C(=O)c2cccc3c(NS(=O)(=O)c4ccc(NC(C)=O)cc4)ccc1c23,-6.7%,i,u,0.5%,13.1,u
CCN1/C(=C/c2ccc3cc(C)cc(C)c3[n+]2CC)Sc2cc(C)ccc21,-23.9%,i,i,0.1%,3.1,5.8µM*
CC(C)C[C@@H](CO)N(Cc1ccccc1)S(=O)(=O)N(Cc1ccccc1)[C@H](CO)CC(C)C,-13.6%,20.6µM*!,u,11.2%,-13.5,u
CCCCCc1c(-c2cccc(Cl)c2)ncn1CCc1ccccc1OC,x,u,i,x,x,x
